# Screen size: about 16,000 compounds; about 5,700 (36%) were called active. Inconclusive results (about 24%) are left out. The list shows a part of the results. Values without a mark were called inactive. Calls follow the shape of the dose curve; as a rule, active = well fitted curve in the direction sought with a large enough effect; inconclusive = small, poorly fitted or top-dose-only effect, or effect the other way; inactive = no such curve, though single readings can be large or run the other way.
# Target: Cytochrome P450 1A2 (Homo sapiens) (UniProt P05177)
# Sequence (P05177 whole entry, looked up): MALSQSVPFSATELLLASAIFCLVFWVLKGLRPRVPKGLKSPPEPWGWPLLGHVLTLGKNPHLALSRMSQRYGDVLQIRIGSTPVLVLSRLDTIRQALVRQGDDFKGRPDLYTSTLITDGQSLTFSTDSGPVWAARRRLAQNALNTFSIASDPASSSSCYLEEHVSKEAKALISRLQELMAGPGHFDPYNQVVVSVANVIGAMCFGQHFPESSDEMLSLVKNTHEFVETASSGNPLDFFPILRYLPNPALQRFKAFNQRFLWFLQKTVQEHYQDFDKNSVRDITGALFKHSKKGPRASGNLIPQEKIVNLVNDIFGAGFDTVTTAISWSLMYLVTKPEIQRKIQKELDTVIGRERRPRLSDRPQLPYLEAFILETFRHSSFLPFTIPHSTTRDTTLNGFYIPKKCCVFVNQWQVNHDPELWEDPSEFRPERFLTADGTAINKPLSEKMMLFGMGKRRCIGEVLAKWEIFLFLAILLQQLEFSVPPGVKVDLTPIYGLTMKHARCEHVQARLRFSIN
# Assay: Cytochrome panel assay with activity outcomes
# Settings: recombinant CYP, pro-luciferin dealkylation, luminescence, p450-cyp1a2; series mostly up to 57.1 µM
# % is scaled to controls: 0 for no effect and ±100 for the full control effect.
SMILES,AC50,"activity, negative = inhibition"
CC(C)On1c(SC(C)C)nc2ccccc2c1=O,2 µM (active),–
O=C(Nc1cccc([N+](=O)[O-])c1)c1ccc(CSc2ccccc2)cc1,inactive,–
CCOC(=O)O[C@]1(C(=O)COC(=O)CC)CC[C@@H]2[C@@H]3CCC4=CC(=O)C=C[C@@]4(C)[C@H]3[C@H](O)C[C@]21C,inactive,–
O=C(c1cnccn1)N1CCC[C@@]2(CCN(c3cccc(-c4ccccc4)c3)C2)C1,25.1 µM (active),–
COc1ccc(/C=N/NC(=O)CCCC(=O)NC2CCCCC2)cc1,11.2 µM (active),–
COc1cccc(-c2cc(NCc3cccs3)ncn2)c1,1.26 µM (active),–
O=C(COc1cccc2ccccc12)NNC(=O)c1cccs1,8.91 µM (active),–
Cc1nc2cnc(Oc3ccccc3)nc2n(-c2ccccc2)c1=O,10 µM (active),–
O=C(Cn1nc(C(F)F)cc1C(F)F)N/N=C/c1ccc2c(c1)OCO2,0.891 µM (active),–
O=C1CC[C@H](N2C(=O)c3ccccc3C2=O)C(=O)N1,–,-5.92% [at 25.6 µM]
CN1CCN(c2ncnc3ccc(-c4ccccc4Cl)cc23)CC1,1.58 µM (active),–
COC(=O)C(NS(=O)(=O)c1ccc(NC(C)=O)cc1)C(C)C (stereo unspecified),inactive,–
CC(C)CN1CCCC2(CCN(C(=O)c3csnn3)CC2)C1,inactive,–
COC(=O)c1sccc1NC(=O)CSc1ccc(Cl)cc1,14.1 µM (active),–
COc1ccccc1Cn1c(=S)[nH]c2cc(C(=O)N3CCN(C)CC3)ccc2c1=O,inactive,–
FC(F)(F)c1ccccc1-c1nc(NCCN2CCOCC2)c2ccccc2n1,12.6 µM (active),–
Cc1cc(C)c(S(C)(=O)=O)c(Oc2ccc(F)cc2)n1,10 µM (active),–
CCCNC(=O)c1c(C)cc(=O)oc1C,11.2 µM (active),–
Cc1cc(C)c(C#N)c(SCc2cc3c(cc2Cl)OCO3)n1,2.24 µM (active),–
CO/N=C(\C)CCN1CCc2nc(-c3ccccc3)c(-c3ccccc3)cc2C1,–,7.31% [at 11.4 µM]
CN(C)CCCn1c2ccccc2c2cnccc21,–,-20% [at 2.29 µM]

SMILES,AC50,"activity, negative = inhibition"
N#Cc1ccc(CN2CC[C@@]3(CCCN(C(=O)c4cc(C(F)(F)F)cc(C(F)(F)F)c4)C3)C2)cc1,25.1 µM (active),–
CCOc1ccc(OCc2ccc(C(=O)NCc3cccnc3)o2)cc1,8.91 µM (active),–
COc1ccc2c(c1)-c1ccccc1S(=O)(=O)N2C(C)=O,20 µM (active),–
O=C(CCc1nc2ccccc2c(=O)[nH]1)OCC(=O)N1CCN(S(=O)(=O)c2ccccc2)CC1,inactive,–
C[N+]1(C)CCc2cc(O)c(O)cc2[C@H]1Cc1ccc(O)c(O)c1,–,-12.1% [at 2.29 µM]
Cc1ccc(Nc2nnc(-c3ccc4c(c3)OCO4)o2)c(C)c1,2.51 µM (active),–
Cc1nn(C(=O)c2cccnc2)c(C)c1Sc1ccc(Br)cc1,7.08 µM (active),–
COc1ccc(NC(C)=O)cc1NC(=O)CN1CCN(C2c3ccccc3-c3ccccc32)CC1,28.2 µM (active),–
N=C(N)CCNC(=O)[C@@H]1CCC(N)=N1,–,-3.4% [at 2.29 µM]
C/C(=N\[N+](C)(C)C)c1ccc(C)c(C)c1,–,-16.9% [at 2.29 µM]
Cc1cc(CNC(=O)[C@H]2C[C@@H]2[C@H](NP(=O)(c2ccccc2)c2ccccc2)c2ccccc2)nn1C,inactive,–
COc1ccc2c(c1)CCc1sc(NC(=O)c3ccc(C)cc3)nc1-2,4.47 µM (active),–
CCOc1cc(/C=C2\N=C(C)OC2=O)cc(Br)c1OCC(=O)OC,17.8 µM (active),–
CC1CCN(C(NC(=O)c2ccco2)C(=O)c2ccccc2)CC1 (stereo unspecified),14.1 µM (active),–
CCCCOc1ccc(CNn2c(C)nc3ccccc3c2=O)cc1,15.8 µM (active),–
Cc1ccc(SCC(=O)NNC(=O)C2CCCCC2)cc1,inactive,–
CC(=O)NS(=O)(=O)c1ccc(NC(=S)NC(=O)c2ccco2)cc1,inactive,–
O=C(c1ccco1)N1CCN(C(=O)c2nn3cccnc3c2Cl)CC1,inactive,–
CCc1ccc(OCCCC(=O)Nc2ccc(N3CCCCC3)cc2)cc1,inactive,–
Cc1ccc(OC(=O)c2cccc(C(=O)Oc3ccc(C)cn3)n2)nc1,inactive,–
CC(=O)N[C@H]1[C@@H](O[C@@H](C)C(=O)O)[C@H](O)[C@H](CO)O[C@@H]1O,inactive,–

SMILES,AC50,"activity, negative = inhibition"
Cc1cc(OC(=O)c2ccc(Cl)cc2)cc(=O)n1C,25.1 µM (active),–
CN(C)Cc1ccccc1-c1cc(N(C)Cc2ccco2)ncn1,15.8 µM (active),–
CN(Cc1ccccc1)S(=O)(=O)c1ccc(OCC(=O)N2CCOCC2)cc1,inactive,–
Cc1[nH]nc(-c2ccc(OCc3cnn(-c4ccccc4)c3)cc2O)c1Oc1ccccc1F,22.4 µM (active),–
CS(=O)(=O)Nc1cccc(-c2ccc3ncnc(NCCN4CCOCC4)c3c2)c1,25.1 µM (active),–
Cc1ccc(-n2nnnc2SCC(=O)NNC(=O)c2ccco2)c(C)c1,inactive,–
Cc1ccc(-n2c(C)cc(C(=S)N3CCOCC3)c2C)cc1C,inactive,–
NC(N)=Nc1ccc(Cl)cc1,inactive,–
Cc1cccc(C)c1-n1c(SCC(=O)NCc2ccco2)nc2ccccc2c1=O,inactive,–
CC(C)(N)C(=O)N[C@@H]1C(=O)N2[C@@H]1SC(C)(C)[C@H]2C(=O)O,–,4.41% [at 2.29 µM]
O=S(=O)(NCc1cc(-c2ccc(Cl)cc2)no1)c1ccc(Cl)cc1,8.91 µM (active),–
Cc1nn(CC(O)COc2ccc3c(c2)CCC3)c(C)c1Br (stereo unspecified),12.6 µM (active),–
O=S(=O)(c1ccc(F)cc1)n1ccc(-c2cnc(-c3ccccc3)s2)n1,2.24 µM (active),–
CC(=O)N1CCC2(CCCN(c3ccccn3)C2)CC1,inactive,–
CCOc1cc(CC(=O)N[C@@H](CC(C)C)c2ccccc2N2CCCCC2)ccc1C(=O)O,inactive,–
CCOc1ccc(CCNC(=O)C2CC(=O)N(C3CCCC3)C2)cc1OCC (stereo unspecified),10 µM (active),–
Cc1ccc(NC(=O)Cn2nc([N+](=O)[O-])c(Br)c2C)cc1C,12.6 µM (active),–
CN(Cc1ccco1)c1ncnc2ccc(-c3ccccc3C#N)cc12,1 µM (active),–
Nc1cc(S(=O)(=O)O)cc2ccc(S(=O)(=O)O)cc12,–,-18.1% [at 2.29 µM]

# Reference: PubChem BioAssay AID1851 (National Center for Advancing Translational Sciences (NCATS), 2009)
